{"source": "the supplement of paper PMC11732987", "about": "“Enantioselective OTUD7B fragment discovery through chemoproteomics screening and high-throughput optimisation” (Communications Chemistry, 2025)", "assay_in_all_cases": "log2 ratio of Biotin-Ahx-Ub-VS probe labelling (fragment/DMSO); higher = less target engagement (more negative = stronger competition), active = hit call of the paper (q ≤ 0.05, log2 ratio ≤ -1)", "conditions_in_all_cases": "compound concentration: 200 uM; treatment time: 3 h", "key": {"OTUD6B": {"target": "T1, OTUD6B (UniProt Q8N6M0)", "T1 sequence (whole entry)": "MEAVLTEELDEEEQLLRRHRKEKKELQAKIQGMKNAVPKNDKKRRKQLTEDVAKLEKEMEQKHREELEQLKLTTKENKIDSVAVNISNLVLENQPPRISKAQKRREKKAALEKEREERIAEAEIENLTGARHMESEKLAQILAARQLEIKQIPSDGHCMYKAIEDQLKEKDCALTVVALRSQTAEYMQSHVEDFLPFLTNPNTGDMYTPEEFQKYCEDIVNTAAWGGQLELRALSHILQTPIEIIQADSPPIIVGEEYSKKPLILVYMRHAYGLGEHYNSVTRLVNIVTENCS", "procedure,_shortened": "(§1)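 HEK293T lysate (495 µg per sample, in Tris/CHAPS/IGEPAL buffer with protease inhibitors) was exposed in triplicate for 3 h to fragment at 200 µM or to vehicle, then to Biotin-Ahx-Ub-VS at 0.5 µM final for 1 h. Labelled DUBs were enriched on NeutrAvidin, digested with LysC and trypsin, and analysed by diaPASEF LC-MS/MS. Spectronaut label-free quantities were normalised to the global median, and values are average log2 ratios of fragment over vehicle from an unpaired t-test. Only proteins with ≥2 unique peptides were used.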"}, "OTUD7B": {"target": "T2, OTUD7B (UniProt Q6GQQ9)", "T2 sequence (whole entry)": "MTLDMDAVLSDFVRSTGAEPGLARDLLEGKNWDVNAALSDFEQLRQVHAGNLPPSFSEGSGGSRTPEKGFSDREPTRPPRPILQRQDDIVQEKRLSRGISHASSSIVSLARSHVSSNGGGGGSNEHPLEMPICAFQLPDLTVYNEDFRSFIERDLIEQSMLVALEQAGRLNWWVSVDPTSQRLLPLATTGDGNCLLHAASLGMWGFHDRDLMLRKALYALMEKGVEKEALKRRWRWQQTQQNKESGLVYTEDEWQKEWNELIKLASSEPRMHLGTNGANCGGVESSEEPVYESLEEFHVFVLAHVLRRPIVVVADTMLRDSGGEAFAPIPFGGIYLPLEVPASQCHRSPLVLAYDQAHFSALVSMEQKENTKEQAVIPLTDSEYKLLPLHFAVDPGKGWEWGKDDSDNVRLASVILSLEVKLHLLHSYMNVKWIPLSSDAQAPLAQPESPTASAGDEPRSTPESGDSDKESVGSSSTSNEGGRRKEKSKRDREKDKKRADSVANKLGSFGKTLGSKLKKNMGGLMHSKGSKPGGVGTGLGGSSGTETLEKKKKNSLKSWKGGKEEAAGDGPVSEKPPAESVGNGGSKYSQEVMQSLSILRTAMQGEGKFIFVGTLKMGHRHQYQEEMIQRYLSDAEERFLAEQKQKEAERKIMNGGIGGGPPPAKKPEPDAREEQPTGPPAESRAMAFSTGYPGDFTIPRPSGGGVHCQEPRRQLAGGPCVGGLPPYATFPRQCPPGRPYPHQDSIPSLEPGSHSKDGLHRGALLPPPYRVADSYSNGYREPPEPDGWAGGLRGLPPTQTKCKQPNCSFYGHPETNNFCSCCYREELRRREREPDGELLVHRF", "procedure,_shortened": "as §1"}, "PRPF8": {"target": "PRPF8 (UniProt Q6P2Q9)", "procedure,_shortened": "as §1"}, "PSMD7": {"target": "T3, PSMD7 (UniProt P51665)", "T3 sequence (whole entry)": "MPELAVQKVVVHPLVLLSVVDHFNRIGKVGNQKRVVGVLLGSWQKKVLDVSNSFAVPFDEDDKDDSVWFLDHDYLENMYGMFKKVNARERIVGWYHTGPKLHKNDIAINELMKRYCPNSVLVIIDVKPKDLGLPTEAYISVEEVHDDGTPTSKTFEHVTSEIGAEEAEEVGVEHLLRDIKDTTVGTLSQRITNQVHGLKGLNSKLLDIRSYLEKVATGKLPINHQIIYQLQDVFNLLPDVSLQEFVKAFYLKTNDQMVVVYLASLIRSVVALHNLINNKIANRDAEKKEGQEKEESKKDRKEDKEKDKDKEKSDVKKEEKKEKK", "procedure,_shortened": "as §1"}, "UCHL1": {"target": "UCHL1 (UniProt P09936)", "sequence (P09936 whole entry, looked up)": "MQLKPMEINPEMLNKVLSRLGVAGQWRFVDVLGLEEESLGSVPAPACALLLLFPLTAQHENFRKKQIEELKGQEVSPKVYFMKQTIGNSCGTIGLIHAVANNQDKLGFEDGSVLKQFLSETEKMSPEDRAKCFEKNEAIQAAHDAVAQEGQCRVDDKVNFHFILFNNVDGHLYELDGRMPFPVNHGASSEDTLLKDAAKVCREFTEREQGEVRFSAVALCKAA", "procedure,_shortened": "as §1"}, "UCHL3": {"target": "T4, UCHL3 (UniProt P15374)", "T4 sequence (whole entry)": "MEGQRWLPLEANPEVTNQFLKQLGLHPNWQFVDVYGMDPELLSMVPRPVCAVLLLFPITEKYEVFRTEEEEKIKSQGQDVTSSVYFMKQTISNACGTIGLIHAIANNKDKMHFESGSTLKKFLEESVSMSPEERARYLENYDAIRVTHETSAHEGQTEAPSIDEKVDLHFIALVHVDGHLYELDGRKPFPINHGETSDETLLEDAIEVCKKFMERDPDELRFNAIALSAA", "procedure,_shortened": "as §1"}, "UCHL5": {"target": "T5, UCHL5 (UniProt Q9Y5K5)", "T5 sequence (whole entry)": "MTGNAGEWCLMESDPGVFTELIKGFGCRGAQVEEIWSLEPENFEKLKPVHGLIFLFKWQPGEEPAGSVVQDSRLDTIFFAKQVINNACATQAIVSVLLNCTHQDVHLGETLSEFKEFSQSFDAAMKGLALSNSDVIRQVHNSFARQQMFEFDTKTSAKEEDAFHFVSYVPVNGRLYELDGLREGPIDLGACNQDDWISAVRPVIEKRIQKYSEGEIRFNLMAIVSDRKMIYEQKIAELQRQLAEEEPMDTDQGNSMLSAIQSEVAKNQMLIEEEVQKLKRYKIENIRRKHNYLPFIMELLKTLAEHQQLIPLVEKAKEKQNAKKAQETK", "procedure,_shortened": "as §1"}, "USP10": {"target": "USP10 (UniProt Q14694)", "sequence (Q14694 whole entry)": "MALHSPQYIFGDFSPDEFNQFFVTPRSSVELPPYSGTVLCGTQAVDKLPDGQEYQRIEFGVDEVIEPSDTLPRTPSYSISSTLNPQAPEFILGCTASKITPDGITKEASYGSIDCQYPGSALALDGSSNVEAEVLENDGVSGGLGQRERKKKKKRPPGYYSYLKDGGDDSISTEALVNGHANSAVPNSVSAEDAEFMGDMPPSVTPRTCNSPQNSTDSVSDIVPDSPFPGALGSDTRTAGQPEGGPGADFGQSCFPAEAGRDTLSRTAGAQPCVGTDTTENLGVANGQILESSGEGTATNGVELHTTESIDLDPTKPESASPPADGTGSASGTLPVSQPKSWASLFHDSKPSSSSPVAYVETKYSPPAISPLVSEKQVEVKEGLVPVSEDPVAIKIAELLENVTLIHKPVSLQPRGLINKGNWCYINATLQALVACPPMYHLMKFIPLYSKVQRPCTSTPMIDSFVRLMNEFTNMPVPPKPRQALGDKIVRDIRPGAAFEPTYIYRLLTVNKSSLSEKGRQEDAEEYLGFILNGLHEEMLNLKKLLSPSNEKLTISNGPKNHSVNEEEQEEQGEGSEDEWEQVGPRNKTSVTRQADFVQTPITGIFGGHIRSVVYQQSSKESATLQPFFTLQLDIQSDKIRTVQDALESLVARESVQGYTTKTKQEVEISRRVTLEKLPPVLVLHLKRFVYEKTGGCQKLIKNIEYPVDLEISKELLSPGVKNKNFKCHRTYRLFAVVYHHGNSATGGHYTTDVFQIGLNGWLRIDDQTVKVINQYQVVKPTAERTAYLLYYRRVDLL", "procedure,_shortened": "as §1"}, "USP15": {"target": "T6, USP15 (UniProt Q9Y4E8)", "T6 sequence (whole entry)": "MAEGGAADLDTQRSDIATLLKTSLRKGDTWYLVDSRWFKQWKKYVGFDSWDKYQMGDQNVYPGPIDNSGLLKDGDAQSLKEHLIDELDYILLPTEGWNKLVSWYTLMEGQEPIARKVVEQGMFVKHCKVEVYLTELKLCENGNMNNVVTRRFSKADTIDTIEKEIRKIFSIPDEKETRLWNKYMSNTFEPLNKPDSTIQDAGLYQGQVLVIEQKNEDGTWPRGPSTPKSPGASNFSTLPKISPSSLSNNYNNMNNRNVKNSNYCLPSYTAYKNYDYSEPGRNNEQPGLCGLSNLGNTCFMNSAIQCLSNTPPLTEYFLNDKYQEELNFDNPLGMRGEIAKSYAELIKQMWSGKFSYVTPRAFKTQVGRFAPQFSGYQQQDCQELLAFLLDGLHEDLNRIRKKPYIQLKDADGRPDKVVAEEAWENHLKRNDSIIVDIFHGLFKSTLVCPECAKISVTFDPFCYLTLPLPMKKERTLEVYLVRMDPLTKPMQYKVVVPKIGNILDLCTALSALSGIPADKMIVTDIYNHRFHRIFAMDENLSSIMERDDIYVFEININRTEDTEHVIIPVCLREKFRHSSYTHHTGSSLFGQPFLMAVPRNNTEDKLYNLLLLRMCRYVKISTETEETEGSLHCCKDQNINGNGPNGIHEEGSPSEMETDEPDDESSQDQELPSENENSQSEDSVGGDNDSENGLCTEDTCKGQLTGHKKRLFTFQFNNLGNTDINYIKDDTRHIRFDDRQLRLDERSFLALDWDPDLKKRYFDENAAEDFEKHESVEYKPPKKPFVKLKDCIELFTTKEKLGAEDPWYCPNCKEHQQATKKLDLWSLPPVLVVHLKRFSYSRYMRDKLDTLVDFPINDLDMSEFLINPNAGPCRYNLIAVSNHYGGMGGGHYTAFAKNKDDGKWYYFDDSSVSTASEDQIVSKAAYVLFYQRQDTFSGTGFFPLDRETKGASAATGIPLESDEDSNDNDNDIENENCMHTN", "procedure,_shortened": "as §1"}, "USP16": {"target": "USP16 (UniProt Q9Y5T5)", "sequence (Q9Y5T5 whole entry, looked up)": "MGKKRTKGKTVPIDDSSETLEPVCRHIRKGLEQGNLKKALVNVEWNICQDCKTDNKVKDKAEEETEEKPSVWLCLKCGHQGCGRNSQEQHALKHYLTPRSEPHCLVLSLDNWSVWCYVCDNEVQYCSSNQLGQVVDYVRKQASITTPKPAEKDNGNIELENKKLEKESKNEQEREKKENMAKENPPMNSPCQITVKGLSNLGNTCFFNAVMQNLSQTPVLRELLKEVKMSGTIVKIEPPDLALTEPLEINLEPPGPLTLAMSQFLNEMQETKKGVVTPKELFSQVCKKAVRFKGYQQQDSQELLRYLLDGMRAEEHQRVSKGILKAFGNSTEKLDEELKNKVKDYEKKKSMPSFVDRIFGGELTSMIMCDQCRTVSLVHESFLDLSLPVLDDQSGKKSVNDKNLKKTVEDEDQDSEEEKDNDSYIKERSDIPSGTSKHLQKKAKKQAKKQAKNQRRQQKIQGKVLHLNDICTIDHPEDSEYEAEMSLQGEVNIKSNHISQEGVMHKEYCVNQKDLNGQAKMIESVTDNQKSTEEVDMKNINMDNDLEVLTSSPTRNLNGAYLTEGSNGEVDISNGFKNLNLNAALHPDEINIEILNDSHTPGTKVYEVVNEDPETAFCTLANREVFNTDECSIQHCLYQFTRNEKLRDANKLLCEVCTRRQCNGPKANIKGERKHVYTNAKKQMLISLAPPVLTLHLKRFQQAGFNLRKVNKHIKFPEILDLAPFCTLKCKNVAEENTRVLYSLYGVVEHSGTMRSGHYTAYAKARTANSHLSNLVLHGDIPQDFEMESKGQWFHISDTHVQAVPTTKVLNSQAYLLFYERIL", "procedure,_shortened": "as §1"}}, "note": "Unmarked numbers belong to inactive results."}
{"smiles": "Cc1cccc(C(CNC(=O)CCl)N2CCOCC2)c1.Cl", "note": "(stereo not given)", "values": [{"measurement": "log2 ratio of Biotin-Ahx-Ub-VS probe labelling", "setting": "OTUD6B", "result": -0.0947}, {"measurement": "log2 ratio of Biotin-Ahx-Ub-VS probe labelling", "setting": "OTUD7B", "result": -0.255}, {"measurement": "log2 ratio of Biotin-Ahx-Ub-VS probe labelling", "setting": "PRPF8", "result": -0.0193}, {"measurement": "log2 ratio of Biotin-Ahx-Ub-VS probe labelling", "setting": "PSMD7", "result": -0.183}, {"measurement": "log2 ratio of Biotin-Ahx-Ub-VS probe labelling", "setting": "UCHL1", "result": "-1.07 (active)"}, {"measurement": "log2 ratio of Biotin-Ahx-Ub-VS probe labelling", "setting": "UCHL3", "result": 0.278}, {"measurement": "log2 ratio of Biotin-Ahx-Ub-VS probe labelling", "setting": "UCHL5", "result": -0.182}, {"measurement": "log2 ratio of Biotin-Ahx-Ub-VS probe labelling", "setting": "USP10", "result": -0.0807}, {"measurement": "log2 ratio of Biotin-Ahx-Ub-VS probe labelling", "setting": "USP15", "result": -0.0506}, {"measurement": "log2 ratio of Biotin-Ahx-Ub-VS probe labelling", "setting": "USP16", "result": -0.147}]}
